Some of the results follow. Values without a mark were called inactive.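 Rule for the calls: active = mean percent activation across triplicates above a set limit taken from the earlier primary procaspase-3 screen; inactive = the rest.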
Molecular target: Caspase-3 (Homo sapiens) (UniProt P42574)
Assay: procaspase-3 activators, counter-screen for dual procaspase-3/7 activator project, biochemical, absorbance, PC-3 D3A mutant, human (AID 493114);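 note: 0% = DMSO wells and 100% = DMSO wells with 5 µM added PC-3 D3A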
Settings: recombinant PC-3 D3A, Ac-DEVD-pNA absorbance 405 nm; at 8.5 µM; hits give high values; 100% = enzyme control; aspartates 9, 28, 175 changed to alanine

Chain of Caspase-3 (Homo sapiens) (P42574 whole entry D9A/D28A/D175A): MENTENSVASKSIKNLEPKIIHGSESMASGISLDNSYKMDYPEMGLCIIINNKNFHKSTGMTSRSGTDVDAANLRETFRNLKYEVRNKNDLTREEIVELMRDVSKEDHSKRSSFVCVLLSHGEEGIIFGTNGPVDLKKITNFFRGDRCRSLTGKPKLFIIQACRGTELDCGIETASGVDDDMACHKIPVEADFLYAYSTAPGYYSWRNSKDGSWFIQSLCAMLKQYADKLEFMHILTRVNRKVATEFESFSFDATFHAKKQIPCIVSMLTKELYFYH

Point of comparison: O=C1OCCN1C(=O)[C@H]1[C@H](c2ccc(F)cc2)C(c2ccccc2)=NN1c1ccc(Br)cc1, activation -28.8%. Against it:
- COc1ccc(-c2onc3ccc(C(C)=O)cc23)cc1 — higher, -28%
- CC(=O)Oc1ccc2c(C)c(CC(C)O)c(=O)oc2c1 (stereo not given) — lower, -29.8%
- COc1ccccc1N=Cc1c(O)c2ccccc2oc1=O — higher, -28.6%
- COc1ccc2sc(-c3ccc(S(C)(=O)=O)cc3)c(C#Cc3cncn3C)c2c1 — lower, -29.9%
- COc1ccc(Nc2ncnc3sc(-c4ccccc4)cc23)c(OC)c1 — higher, -22.7%
- COc1ccc(Nc2ncc(C(=O)N3CCN(c4ccccc4OC)CC3)c3ccccc23)cc1 — higher, 0.74%
- Nc1cccc2c1C(=O)N(Cc1nnc(-c3ccccc3Br)o1)C2=O — higher, -28.5%
- CCN(CC)c1ccc2oc(=O)c(C)nc2c1 — higher, -12.2%
- COc1ccc(/C=N/Nc2nc3ccccc3c(=O)[nH]2)cc1 — higher, 0.42%
- CC1(C)Cc2c(C#N)c(SCc3nc4ccccc4[nH]3)nc(N3CCOCC3)c2CO1 — higher, -28.2%
- CCCCOC(=O)Cn1c(=O)n(CC(=O)OCCCC)c2cc(C)ccc21 — higher, 2.96%
- CCOC(=O)C1(CCOC)CCN(Cc2cc3ccccc3s2)CC1 — higher, 2.49%
- CNS(=O)(=O)c1cccc(C(=O)NC2CCCc3ccccc32)c1 (stereo not given) — higher, 2.51%
- Fc1ccc(N2N=C(c3cccs3)CC2c2ccco2)c(F)c1 (stereo not given) — lower, -29.1%

From PubChem BioAssay AID493114 (The Scripps Research Institute Molecular Screening Center, 2011)
